Results on six compounds are retold here after PubChem BioAssay (NCATS).

SMILES strings stand for the structures. Records with an inconclusive call do not appear. Entries that show only a call come without a potency. Active and inactive are the calls of the source. Calls follow the shape of the dose curve; as a rule, active = well fitted inhibition curve with a large enough effect; inconclusive = small, poorly fitted or top-dose-only effect; inactive = flat fitted curve, though single readings scatter.

This assay deals with CRL-7250. The experiment in a line: qHTS assay to identify novel small-molecules to repurpose for Merkel cell carcinoma treatment (AID 1296009). Also: nearly all actives have a fitted effect of over 60% in size. The conditions noted are these: MCC and control cell lines, CellTiter-Glo viability, 72 h; series mostly up to 92 µM. The method in brief: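 72 hr, 37 degree celsius; NPC 8-pt / MIPE 11-pt dose response; compound pinned in DMSO; CellTiter-Glo, 10 min RT, luminescence; normalized to no-cell and DMSO controls.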
As for `OC[C@H]1O[C@@H](OC[C@H]2O[C@@H](OCc3ccccc3)[C@H](O)[C@@H](O)[C@@H]2O)[C@H](O)[C@@H](O)[C@@H]1O`, the Potency entry is “inactive”. The entry for `CCC(=O)N[C@@H]1Cc2ccccc2[C@H](c2ccccc2)C1` is “inactive”; for `CCOC(=O)c1sc(NC(=O)[C@H](C(C)C)n2c(=O)[nH]c3ccccc3c2=O)nc1C` it is “inactive”; for `Clc1cccc(COc2cncc(N3CCNCC3)n2)c1` it is “inactive”. For `C=C(C(=O)O)[C@@H]1CC[C@@]2(C)CC[C@H](O)[C@@]2(C(C)=O)C1`, the Potency entry was “inactive”. The entry for `CC(O)C/C=C/C=C/C(=O)OC1C=C2COC(=O)C2(O)C2(C)CCCC(C)(C)C12` (stereo unspecified) is “inactive”.
